Results on 22 molecules are retold here after PubChem BioAssay (EPA / NIEHS).

Calls of active or inactive are those of the source. How the source made its calls: active means hit-call score of the fitted dose curve at least 0.9, where 1 is the maximum; inactive means score below 0.9.

This experiment can be described thus: ATG_GLI_CIS: Attagene CIS-FACTORIAL HepG2 Assay for human Zinc Finger Protein GLI1 (AID 2282945). The note with it: HepG2, Attagene cis-factorial reporter mRNA, GLI element; actives raise or lower the signal. In a few lines: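 Transiently transfected HepG2 cells report endogenous transcription factor activity via cis-element-driven reporter units. After 24 h compound exposure, reporter mRNA was measured by RT-PCR with capillary electrophoresis; bidirectional fitting against DMSO baseline.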
With `O=C(O)c1cccc(C(=O)O)n1`, the molecule was called inactive.

Consider `O=P(O)(O)CCC(F)(F)C(F)(F)C(F)(F)C(F)(F)C(F)(F)C(F)(F)F`, for which the call was inactive.

On to `CN(Cc1cnc2nc(N)nc(N)c2n1)c1ccc(C(=O)N[C@@H](CCC(=O)O)C(=O)O)cc1`, for which the outcome was inactive.

For the molecule `O=C(OC(=O)C(F)(F)C(F)(F)F)C(F)(F)C(F)(F)F`, the call was inactive.

Regarding `Cc1cccc2c1ccc1ccccc12`, the result was inactive.

Take `CCCCC(CC)C(=O)OCCOCCOCCOCCOC(=O)C(CC)CCCC` (configuration not stated): the call was inactive.

Consider `O=C(O)CCC(F)(F)C(F)(F)C(F)(F)C(F)(F)C(F)(F)C(F)(F)F`, for which the molecule was classed as inactive.

For the molecule `CCCCCCCCCCCCOC(=O)c1cc(O)c(O)c(O)c1`, the call was inactive.

With `CC(C)(C)c1ccc(CCC=O)cc1`, the outcome was inactive.

For `O=C(O)CN(CCCN(CC(=O)O)CC(=O)O)CC(=O)O`, the call was inactive.

Regarding `Cc1ccccc1C(OCCN(C)C)c1ccccc1` (configuration not stated), the molecule was called inactive.

Turning to `CC(C)(C)C1CCCCC1O` (configuration not stated), the molecule was called inactive.

On to `c1ccc(CNc2ncnc3c2ncn3C2CCCCO2)cc1` (configuration not stated), for which the result was inactive.

For the molecule `C=CC(=C)CC/C=C(\C)CCC=C(C)C`, the outcome was inactive.

Consider `Clc1ccc(Nc2nnc(Cc3ccncc3)c3ccccc23)cc1`, for which the molecule was called inactive.

As for `CCOC(=O)CN[C@@H](C(=O)N1CC[C@H]1C(=O)NCc1ccc(/C(N)=N/O)cc1)C1CCCCC1`, the outcome was inactive.

Regarding `CC1CNCC(C)O1` (configuration not stated), the outcome was inactive.

For the molecule `Cc1cc(Cc2cc(C)cc(C(C)(C)C)c2O)c(O)c(C(C)(C)C)c1`, the AC50 is 165 µM (active).

Turning to `CCC(=O)C=Cc1ccc(OC)cc1`, the molecule was called inactive.

As for `CC=O`, the call was inactive.

As to `CCCCCCCCCCCCCCCCCC[N+](C)(C)Cc1ccccc1`, the molecule was classed as inactive.

As to `Nc1cc(Cl)c(-c2cc(Cl)c(N)cc2Cl)cc1Cl`, the molecule was classed as inactive.
